Broadly, the inhibition is the relative decrease from the control value, in per cent.

Structures are written as SMILES. Where “and” joins values, the source holds several entries; their conditions need not be identical. Equal entries are not always repeated. Calls of active or inactive are those of the source. How the calls were made is not given here.

This passage reports inhibition results from PubChem BioAssay AID1053 (University of Pittsburgh Molecular Library Screening Center, 2008).

Sequence of Serine/threonine-protein kinase PLK1 (Homo sapiens) (P53350 whole entry, looked up, the tested form may be a part): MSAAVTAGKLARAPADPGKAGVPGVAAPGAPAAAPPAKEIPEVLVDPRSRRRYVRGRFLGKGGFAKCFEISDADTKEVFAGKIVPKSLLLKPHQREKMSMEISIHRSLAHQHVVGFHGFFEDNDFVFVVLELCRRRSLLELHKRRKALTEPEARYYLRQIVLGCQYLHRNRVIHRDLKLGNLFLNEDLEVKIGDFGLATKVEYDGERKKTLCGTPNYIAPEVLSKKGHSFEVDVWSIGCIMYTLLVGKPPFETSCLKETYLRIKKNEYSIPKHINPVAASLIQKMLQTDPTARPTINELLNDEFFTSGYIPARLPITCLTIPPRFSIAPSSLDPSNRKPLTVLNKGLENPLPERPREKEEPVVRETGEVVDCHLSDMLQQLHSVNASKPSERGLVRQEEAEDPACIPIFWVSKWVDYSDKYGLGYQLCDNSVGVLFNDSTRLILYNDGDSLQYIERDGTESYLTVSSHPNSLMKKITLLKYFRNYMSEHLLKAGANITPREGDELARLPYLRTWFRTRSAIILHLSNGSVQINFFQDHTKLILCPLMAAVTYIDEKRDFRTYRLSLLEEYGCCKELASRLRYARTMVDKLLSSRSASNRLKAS

The experiment concerns the target Serine/threonine-protein kinase PLK1 (Homo sapiens) (UniProt P53350). In words: Plk1 polo box domain binding inhibitors, SAR follow-up, biochemical, fluorescence polarization, purchased analogs (AID 1053). To be noted: Plk1 PBD fluorescence polarization peptide binding; at 20 µM; active compounds read high. For orientation: In fluorescence polarisation assays a small probe gives low polarisation when free and higher when bound to something large.
On to `Cc1ccc(-c2nc3c(=O)n(C)c(=O)nc-3n(C)n2)cc1`, for which the inhibition is 43.1% (inactive). With `CCn1nc(-c2ccc([N+](=O)[O-])cc2)nc2c(=O)n(C)c(=O)nc1-2` the figure was 60.6% (active).

In the case of `Cn1c(O)c(C(=O)c2ccccc2Cl)c(=O)n(C)c1=O`, the inhibition is -36.4% (inactive). Under `CCN(CC)CCOC(=O)c1ccc(N=Cc2c(O)[nH]c(=O)[nH]c2=O)cc1` stands -148% (inactive) and -184% (inactive); under `O=C1NC(=O)C(=Cc2c3ccccc3cc3ccccc23)C(=O)N1`, -41.5% (inactive); under `CCCC(=O)c1c(O)[nH]c(=O)[nH]c1=O`, -47.7% (inactive) and -64.6% (inactive).

Take `Cn1nc(-c2ccccc2)nc2c(=O)n(C)c(=O)nc1-2`: the inhibition is 31.4% (inactive).

For the molecule `O=C1NC(=O)C(=Cc2cccn2-c2ccc([N+](=O)[O-])cc2)C(=O)N1`, the inhibition was -40.9% (inactive). With `CCOC(=O)c1ccc(N=C(c2ccccc2)c2c(O)n(C)c(=O)n(C)c2=O)cc1` the figure was -58.1% (inactive); with `COc1cc(C=C2C(=O)NC(=O)NC2=O)cc(Cl)c1O`, -40.9% (inactive); with `CCn1nc(-c2ccccc2Cl)nc2c(=O)n(C)c(=O)nc1-2`, 43.6% (inactive).

As for `COc1cc(Br)cc(C=C2C(=O)NC(=O)NC2=O)c1O`, the inhibition is -39.8% (inactive). Under `CCn1nc(-c2ccccc2)nc2c(=O)n(C)c(=O)nc1-2` stands -2.54% (inactive).
